Test results: ChEMBL document CHEMBL3988442, “University of Dundee, Small-Polar-MMV Screening Library” (2021)
Results with a measured potency or affinity are listed apart.

These compounds were tested against Protein translocase subunit SecA (Escherichia coli (strain K12)) (UniProt P10408) (assay: Assay to Identify E. coli SecA ATPase Inhibitors). Settings: 30 µM.
Assay type: functional
Parameters: scale not given: direction of the effect not stated beside the values

Sequence of Protein translocase subunit SecA (Escherichia coli (strain K12)) (P10408 whole entry): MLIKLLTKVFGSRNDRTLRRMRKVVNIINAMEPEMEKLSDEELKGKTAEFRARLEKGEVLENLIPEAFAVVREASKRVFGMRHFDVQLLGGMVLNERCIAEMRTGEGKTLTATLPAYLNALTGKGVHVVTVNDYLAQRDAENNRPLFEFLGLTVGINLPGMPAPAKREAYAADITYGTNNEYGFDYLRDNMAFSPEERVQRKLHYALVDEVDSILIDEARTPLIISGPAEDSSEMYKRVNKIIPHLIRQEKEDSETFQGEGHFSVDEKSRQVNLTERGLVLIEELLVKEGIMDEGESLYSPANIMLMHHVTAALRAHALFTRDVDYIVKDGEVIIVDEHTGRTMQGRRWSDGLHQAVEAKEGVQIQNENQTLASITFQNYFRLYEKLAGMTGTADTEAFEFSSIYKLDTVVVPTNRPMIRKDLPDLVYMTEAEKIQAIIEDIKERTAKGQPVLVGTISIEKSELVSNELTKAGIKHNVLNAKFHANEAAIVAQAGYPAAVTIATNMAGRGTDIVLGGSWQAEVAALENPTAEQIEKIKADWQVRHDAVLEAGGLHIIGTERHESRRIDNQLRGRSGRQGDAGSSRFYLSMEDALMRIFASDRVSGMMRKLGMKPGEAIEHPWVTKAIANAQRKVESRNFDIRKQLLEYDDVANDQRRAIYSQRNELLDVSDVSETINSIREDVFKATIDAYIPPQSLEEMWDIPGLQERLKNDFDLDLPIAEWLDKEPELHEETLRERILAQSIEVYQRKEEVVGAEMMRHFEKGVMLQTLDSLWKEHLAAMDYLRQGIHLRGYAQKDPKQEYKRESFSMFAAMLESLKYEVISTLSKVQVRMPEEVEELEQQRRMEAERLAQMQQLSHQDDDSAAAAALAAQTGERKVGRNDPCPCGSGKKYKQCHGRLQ

| SMILES | Percent Effect [%] |
| --- | --- |
| O=C(NCCNc1ncccn1)N1CCN(Cc2cccnc2)CC1 | -10.3 |
| CC(C)N1CCC(N2CCN(C3CCC3)CC2CCO)CC1 (stereo not given) | -2.22 |
| COc1ccc(CN2CCCC(Cn3nc(C)nc3C)C2)cc1F (stereo not given) | -2.67 |
| Cc1cnn(CCCNC(=O)N2CCCCC(N3CCCC3)C2)c1 (stereo not given) | -2.45 |
| CCn1cc(NC(=O)NCC(c2cccs2)N(C)C)cn1 (stereo not given) | 0.424 |
| c1cnn(Cc2cn3c(n2)CN(Cc2nccs2)CC3)c1 | -2.43 |
| CCc1noc(C2CCN(C(=O)CCn3nc(C)cc3C)CC2)n1 | -4.24 |
| CC(C#N)CSc1ccccc1NCC(=O)Nc1ccc(F)cc1 (stereo not given) | -7.84 |
| CCc1nc(CN2CCCC(NCc3nnc(C4CC4)o3)C2)no1 (stereo not given) | -2.45 |
| CCc1ccc(CCC(=O)N2CCOCC2c2ncon2)cc1 (stereo not given) | 2.75 |
| CC(=O)N1CCN(c2cc(C3CN(C)CCO3)nc(C)n2)CC1 (stereo not given) | -3.82 |
| CN(C)CC1CSCCCN1C(=O)Nc1ccc(C(C)(C)C)cc1 (stereo not given) | -1.39 |
| Cc1n[nH]c(C2CN(C(=O)c3ccco3)CCO2)n1 (stereo not given) | -4.76 |
| Clc1ccccc1C1(c2ccnc(CC3CC3)n2)CCNCC1 | -2.96 |
| Cc1cc2cc(C(=O)N[C@@H]3CC[C@@H](N4CCOCC4)[C@@H]3O)ccc2o1 | 1.28 |
| CC(C)c1nnc2n1CCN(CC(=O)Nc1nncs1)C2 | -0.203 |
| CCc1noc(C)c1C(=O)N1CCCC1c1c(C)nn(C)c1OC (stereo not given) | -2.91 |
| COc1cc(C)nc(N2CCN(C(=O)c3ccc[nH]3)CC2)n1 | -5.18 |
| O=C(NCc1cccnc1)C1CC(=O)N(CC2CC2)C1 (stereo not given) | -5.33 |
| Fc1ccc(CN2CCO[C@H]3[C@H](OCC4CC4)CC[C@@H]32)cc1 | -2.57 |

| SMILES | Percent Effect [%] |
| --- | --- |
| COCCN1CCC2(CCCN(C(=O)c3cnoc3C)C2)C1=O (stereo not given) | 0.295 |
| CC(C)CCN1CCNC(=O)C1CC(=O)N1CCc2sccc2C1 (stereo not given) | -4.93 |
| O=C(CN1CCCCC1Cn1cncn1)NC1CCN(C2CC2)CC1 (stereo not given) | -0.975 |
| COCCC(=O)N1CCC2(COCc3cnc(-c4ccccc4)nc32)C1 (stereo not given) | -1.59 |
| Cc1cc(CN2CCc3nn(C(C)C)c(=O)cc3C2)no1 | -6.46 |
| Cc1cccc(Cn2ccc(NS(C)(=O)=O)n2)c1 | -6.41 |
| CN1CCN(Cc2ccccc2CNC(=O)c2ccc(Br)cc2F)CC1 | -2.05 |
| CCCC(=O)N1CCC(O)(Cn2c(CC)nc3ccccc3c2=O)CC1 | -1.08 |
| CN(CC1(O)CCCCC1)C1CCCN(Cc2noc(C3CC3)n2)C1 (stereo not given) | -0.786 |
| Cc1ccc(N2CCCN(C(=O)C(C(C)C)n3cncn3)CC2)nn1 (stereo not given) | -1.22 |
| CCc1nnc(CNCC2CCCN2c2cccnn2)o1 (stereo not given) | -2.1 |
| Cc1cc(NC(=O)CN2CCc3nn(C)c(=O)cc3C2)on1 | -3.81 |
| CCc1c(C(=O)NCC(=O)OCC2CC2)cnn1-c1ccc(C)cc1 | -5.86 |
| Fc1ccc(CN2CCCN(Cc3cscn3)CC2)cc1 | -1.59 |
| Cc1cc(C)n(CC(=O)N2CCC(NS(C)(=O)=O)CC2)n1 | -2.87 |
| CC(=O)NCCNC(=O)CN1CCN(Cc2nccn2C)C(C)C1 (stereo not given) | -6.92 |
| CSCCCN1CCCC1c1noc(C)n1 (stereo not given) | -0.0492 |
| CCn1ccnc1CN1CCC(CNC(=O)c2ccc(C)nc2)C1 (stereo not given) | -0.749 |
| CC(=O)N1CC(Cc2nccc3ccn(C)c23)C1 | -2.79 |
| NC(=O)CN1CCC(NC(=O)c2ccn(-c3cccc(F)c3)n2)CC1 | -1.05 |

What follows are compounds tested against T1, Ubiquitin-activating enzyme e1, putative (Leishmania donovani (strain BPK282A1)) (UniProt E9BSI1) (assay: Leishmania donovani Ubiquitin Activating Enzyme (LdE1)). Settings: 30 µM.
T1 sequence (whole entry): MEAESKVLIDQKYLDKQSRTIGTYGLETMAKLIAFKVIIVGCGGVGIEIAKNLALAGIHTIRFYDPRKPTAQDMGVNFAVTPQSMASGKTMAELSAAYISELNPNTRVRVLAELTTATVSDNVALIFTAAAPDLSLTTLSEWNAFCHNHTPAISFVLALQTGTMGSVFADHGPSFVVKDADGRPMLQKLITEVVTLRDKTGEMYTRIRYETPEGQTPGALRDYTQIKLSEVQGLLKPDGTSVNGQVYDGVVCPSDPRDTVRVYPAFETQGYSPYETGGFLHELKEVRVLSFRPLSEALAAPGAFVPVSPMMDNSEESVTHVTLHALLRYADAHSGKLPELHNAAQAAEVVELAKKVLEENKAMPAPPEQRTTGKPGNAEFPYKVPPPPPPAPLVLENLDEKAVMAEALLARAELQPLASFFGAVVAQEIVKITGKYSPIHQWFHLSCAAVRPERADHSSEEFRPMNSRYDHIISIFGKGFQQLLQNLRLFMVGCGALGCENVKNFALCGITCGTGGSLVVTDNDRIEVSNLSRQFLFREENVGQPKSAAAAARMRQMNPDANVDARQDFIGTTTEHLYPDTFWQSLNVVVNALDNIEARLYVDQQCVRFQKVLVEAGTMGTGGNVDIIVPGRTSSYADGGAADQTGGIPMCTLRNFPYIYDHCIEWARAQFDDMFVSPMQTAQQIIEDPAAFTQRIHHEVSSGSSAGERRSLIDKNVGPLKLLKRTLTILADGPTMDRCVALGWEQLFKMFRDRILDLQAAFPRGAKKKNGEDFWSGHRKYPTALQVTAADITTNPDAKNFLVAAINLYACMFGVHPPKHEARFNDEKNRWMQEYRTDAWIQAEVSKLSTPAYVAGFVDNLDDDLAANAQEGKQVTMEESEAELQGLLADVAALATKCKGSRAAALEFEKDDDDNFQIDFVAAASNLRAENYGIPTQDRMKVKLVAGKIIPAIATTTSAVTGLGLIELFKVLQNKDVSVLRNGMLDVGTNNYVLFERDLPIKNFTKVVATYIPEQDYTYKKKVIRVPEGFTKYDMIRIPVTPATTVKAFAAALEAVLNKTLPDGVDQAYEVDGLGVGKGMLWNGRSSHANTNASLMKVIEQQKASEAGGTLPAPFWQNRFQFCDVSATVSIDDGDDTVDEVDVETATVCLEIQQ
Assay type: functional
Parameters: scale not given: direction of the effect not stated beside the values

| SMILES | Percent Effect [%] |
| --- | --- |
| O=C(NCCNc1ncccn1)N1CCN(Cc2cccnc2)CC1 | 13.5 |
| CC(C)N1CCC(N2CCN(C3CCC3)CC2CCO)CC1 (stereo not given) | 1.39 |
| COc1ccc(CN2CCCC(Cn3nc(C)nc3C)C2)cc1F (stereo not given) | -3.8 |
| Cc1cnn(CCCNC(=O)N2CCCCC(N3CCCC3)C2)c1 (stereo not given) | 15.8 |
| CCn1cc(NC(=O)NCC(c2cccs2)N(C)C)cn1 (stereo not given) | 18.4 |
| c1cnn(Cc2cn3c(n2)CN(Cc2nccs2)CC3)c1 | -36.4 |
| CCc1noc(C2CCN(C(=O)CCn3nc(C)cc3C)CC2)n1 | 18.2 |
| CC(C#N)CSc1ccccc1NCC(=O)Nc1ccc(F)cc1 (stereo not given) | -5.48 |
| CCc1nc(CN2CCCC(NCc3nnc(C4CC4)o3)C2)no1 (stereo not given) | 18.2 |
| CCc1ccc(CCC(=O)N2CCOCC2c2ncon2)cc1 (stereo not given) | -8.11 |
| CC(=O)N1CCN(c2cc(C3CN(C)CCO3)nc(C)n2)CC1 (stereo not given) | 12.2 |
| CN(C)CC1CSCCCN1C(=O)Nc1ccc(C(C)(C)C)cc1 (stereo not given) | 5.2 |
| Cc1n[nH]c(C2CN(C(=O)c3ccco3)CCO2)n1 (stereo not given) | 2.63 |
| Clc1ccccc1C1(c2ccnc(CC3CC3)n2)CCNCC1 | -7.79 |
| Cc1cc2cc(C(=O)N[C@@H]3CC[C@@H](N4CCOCC4)[C@@H]3O)ccc2o1 | 17.6 |
| CC(C)c1nnc2n1CCN(CC(=O)Nc1nncs1)C2 | 13 |
| CCc1noc(C)c1C(=O)N1CCCC1c1c(C)nn(C)c1OC (stereo not given) | -2.53 |
| COc1cc(C)nc(N2CCN(C(=O)c3ccc[nH]3)CC2)n1 | 10.8 |
| O=C(NCc1cccnc1)C1CC(=O)N(CC2CC2)C1 (stereo not given) | 15.6 |
| Fc1ccc(CN2CCO[C@H]3[C@H](OCC4CC4)CC[C@@H]32)cc1 | -2.67 |

| SMILES | Percent Effect [%] |
| --- | --- |
| COCCN1CCC2(CCCN(C(=O)c3cnoc3C)C2)C1=O (stereo not given) | 8.22 |
| CC(C)CCN1CCNC(=O)C1CC(=O)N1CCc2sccc2C1 (stereo not given) | 0 |
| O=C(CN1CCCCC1Cn1cncn1)NC1CCN(C2CC2)CC1 (stereo not given) | -2.7 |
| COCCC(=O)N1CCC2(COCc3cnc(-c4ccccc4)nc32)C1 (stereo not given) | 2.67 |
| Cc1cc(CN2CCc3nn(C(C)C)c(=O)cc3C2)no1 | 0 |
| Cc1cccc(Cn2ccc(NS(C)(=O)=O)n2)c1 | 7.79 |
| CN1CCN(Cc2ccccc2CNC(=O)c2ccc(Br)cc2F)CC1 | 5.41 |
| CCCC(=O)N1CCC(O)(Cn2c(CC)nc3ccccc3c2=O)CC1 | 17.6 |
| CN(CC1(O)CCCCC1)C1CCCN(Cc2noc(C3CC3)n2)C1 (stereo not given) | 26.3 |
| Cc1ccc(N2CCCN(C(=O)C(C(C)C)n3cncn3)CC2)nn1 (stereo not given) | 16.2 |
| CCc1nnc(CNCC2CCCN2c2cccnn2)o1 (stereo not given) | 0 |
| Cc1cc(NC(=O)CN2CCc3nn(C)c(=O)cc3C2)on1 | 6.94 |
| CCc1c(C(=O)NCC(=O)OCC2CC2)cnn1-c1ccc(C)cc1 | 22.8 |
| Fc1ccc(CN2CCCN(Cc3cscn3)CC2)cc1 | 18.2 |
| Cc1cc(C)n(CC(=O)N2CCC(NS(C)(=O)=O)CC2)n1 | 15.8 |
| CC(=O)NCCNC(=O)CN1CCN(Cc2nccn2C)C(C)C1 (stereo not given) | 0 |
| CSCCCN1CCCC1c1noc(C)n1 (stereo not given) | 13.2 |
| CCn1ccnc1CN1CCC(CNC(=O)c2ccc(C)nc2)C1 (stereo not given) | 10.4 |
| CC(=O)N1CC(Cc2nccc3ccn(C)c23)C1 | 24 |
| NC(=O)CN1CCC(NC(=O)c2ccn(-c3cccc(F)c3)n2)CC1 | 4.17 |
